This excerpt belongs to a sample that is enriched for hits.
NSD2 block = inhibitors of human NSD2 methyltransferase. inhibition, % at 12.5 µM. O96028. AID 624260. hit rate 0.07% among 44,000. NSD2-SET H3K36me1 DELFIA fluorescence, biochemical; in the data active = inhibition above about 54%, passing the limit was not always enough;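 note: inhibitors reduce the monomethyl H3K36 fluorescence signal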
An asterisk follows results filed as active.

For C[C@@H]1CN([C@H](C)CO)C(=O)c2cc(C#CC3CC3)cnc2O[C@H]1CN(C)C the results were NSD2 block 0.0.
Screening COc1cc([C@H]2OC[C@H]3[C@@H]2CO[C@H]3c2ccc(OC)c(OC)c2)ccc1O returned NSD2 block -0.8.
Screening Cc1ccc(S(=O)(=O)Nc2ccc3c(c2)C(=O)N([C@@H](C)CO)C[C@@H](C)[C@@H](CN(C)S(=O)(=O)c2cn(C)cn2)OCCCC[C@@H](C)O3)cc1 returned NSD2 block -7.7.
For C[C@@H]1CN([C@H](C)CO)C(=O)c2cc(NC(=O)Nc3cccc4ccccc34)ccc2O[C@@H]1CN(C)S(=O)(=O)c1ccccc1 the results were NSD2 block -8.2.
Screening C[C@H]1CN([C@@H](C)CO)C(=O)c2cc(C#CC3CC3)cnc2O[C@H]1CN(C)S(C)(=O)=O returned NSD2 block 2.4.
Screening C[C@@H]1CN([C@H](C)CO)C(=O)Cc2cc(N(C)C)ccc2O[C@H]1CN(C)S(=O)(=O)c1ccc(F)cc1 returned NSD2 block 0.6.
C[C@@H]1CN([C@@H](C)CO)C(=O)Cc2cc(NC(=O)C3CCCCC3)ccc2O[C@H]1CN(C)CC1CC1 was read as NSD2 block 6.7.
CCc1nn(-c2ccccc2)c2nc(-c3ccccc3O)c3cc(OC)c(OC)cc3c12 was read as NSD2 block 0.3.
`C[C@@H]1CN([C@@H](C)CO)C(=O)Cc2cc(NS(=O)(=O)c3cccs3)ccc2O[C@H]1CN(C)S(=O)(=O)c1cccs1` gave NSD2 block 0.1.
For C[C@H]1CN([C@@H](C)CO)C(=O)c2cc(-c3ccc(C(=O)N(C)C)cc3)cnc2O[C@H]1CN(C)C(=O)CN(C)C the results were NSD2 block -1.5.
COC(=O)C1=CO[C@@H](O[C@@H]2O[C@H](CO)[C@@H](O)[C@H](O)[C@H]2O)[C@@H]2[C@@H](C)[C@@H](O)[C@@H](OC(=O)/C=C/c3ccc(O)c(O)c3)[C@H]12 was read as NSD2 block 4.3.
`CC(=O)N(C)C[C@H]1Oc2ncc(-c3ccc(F)cc3)cc2C(=O)N([C@H](C)CO)C[C@@H]1C` gave NSD2 block -1.5.
COc1ccc(C[C@H](N)C(=O)N[C@H]2[C@@H](O)[C@H](n3cnc4c(N(C)C)ncnc43)O[C@@H]2CO)cc1 was read as NSD2 block 2.1.
C[C@@H]1CN([C@@H](C)CO)C(=O)Cc2cc(NS(=O)(=O)c3cccs3)ccc2O[C@H]1CN(C)Cc1ccc2c(c1)OCO2 was read as NSD2 block -5.0.
For COc1cc([C@H]2OC[C@H]3[C@@H]2CO[C@@H]3c2ccc(O)c(OC)c2)ccc1O the results were NSD2 block 10.6.
For C[C@@H]1CN([C@H](C)CO)S(=O)(=O)c2ccc(C#CC3(O)CCCC3)cc2O[C@@H]1CN(C)CC1CC1 the results were NSD2 block 1.0.
Screening CC(C)Cc1ccc(CN2CC[C@@H](NC(=O)c3ccccc3)C2)cc1 returned NSD2 block 1.3.
For COC(=O)C1=CO[C@@H](O[C@@H]2O[C@H](CO)[C@@H](O)[C@H](O)[C@H]2O)[C@H]2[C@@H]1C=CC21C=C([C@H](C)O)C(=O)O1 (stereo partly specified) the results were NSD2 block 1.4.
C[C@H]1CN([C@@H](C)CO)C(=O)c2cc(-c3ccccc3F)cnc2O[C@H]1CN(C)C(=O)C1CCCCC1 was read as NSD2 block -5.9.
Screening O=c1c(O[C@@H]2O[C@H](CO)[C@H](O)[C@H](O)[C@H]2O)c(-c2cc(O)c(O)c(O)c2)oc2cc(O)cc(O)c12 returned NSD2 block 85.3*.
COc1cccc(-c2cnc3c(c2)C(=O)N([C@@H](C)CO)C[C@@H](C)[C@@H](CN(C)Cc2ccccc2)O3)c1 was read as NSD2 block 3.0.
For Cc1noc(C)c1NC(=O)Nc1ccc2c(c1)C(=O)N([C@H](C)CO)C[C@H](C)[C@@H](CN(C)Cc1ccc(C(F)(F)F)cc1)OCCCC[C@@H](C)O2 the results were NSD2 block -2.9.
Screening C/C=C/c1cnc2c(c1)C(=O)N([C@H](C)CO)C[C@H](C)[C@H](CN(C)S(=O)(=O)c1ccccc1F)O2 returned NSD2 block 5.8.
`COc1cccc(-c2ccc3c(c2)O[C@@H](CN(C)Cc2ccncc2)[C@H](C)CN([C@@H](C)CO)S3(=O)=O)c1` gave NSD2 block 2.1.
For Cc1noc(C)c1NC(=O)N(C)C[C@@H]1Oc2c(NS(=O)(=O)c3ccc(F)cc3)cccc2C(=O)N([C@@H](C)CO)C[C@H]1C the results were NSD2 block 1.7.
Screening COc1cccc(NC(=O)N(C)C[C@@H]2Oc3cc(-c4cccc(C(=O)N(C)C)c4)ccc3S(=O)(=O)N([C@H](C)CO)C[C@@H]2C)c1 returned NSD2 block 2.6.
For COC(=O)C1=CO[C@@H](O[C@@H]2O[C@H](CO)[C@@H](O)[C@H](O)[C@H]2O)[C@H]2[C@@H]1C=CC21C=C([C@H](C)OC(=O)/C=C/c2ccc(O)cc2)C(=O)O1 (stereo partly specified) the results were NSD2 block 76.1*.
Screening CC(C)=CCc1c(O[C@@H]2O[C@H](CO)[C@@H](O)[C@H](O)[C@H]2O)cc(O)c2c1O[C@H](c1ccc(O)cc1)CC2=O returned NSD2 block 70.5*.
Screening COc1cc(O[C@@H]2O[C@H](CO)[C@@H](O)[C@H](O)[C@H]2O)cc(OC)c1OC returned NSD2 block -1.2.
Screening C[C@@H]1CCCCO[C@@H](CN(C)C(=O)NC2CCCCC2)[C@@H](C)CN([C@H](C)CO)C(=O)c2cc(NC(=O)c3ccncc3)ccc2O1 returned NSD2 block 0.1.
`CC(=O)c1c(O)cc(O[C@@H]2O[C@H](CO)[C@@H](O)[C@H](O)[C@H]2O)cc1O` gave NSD2 block 34.8.
For COC(=O)C1=COC(O[C@@H]2O[C@H](CO)[C@@H](O)[C@H](O)[C@H]2O)[C@H]2[C@@H]1[C@H](OC(=O)CCc1ccc(O)cc1)C[C@]2(C)O (stereo partly specified) the results were NSD2 block 4.2.
`C[C@@H]1CN([C@H](C)CO)C(=O)c2cccc(NS(=O)(=O)c3cccs3)c2O[C@H]1CN(C)CC1CCCCC1` gave NSD2 block -4.2.
`C[C@H](CO)N1C[C@H](C)[C@@H](CN(C)S(=O)(=O)c2ccccc2)Oc2c(NC(=O)Nc3ccc(F)cc3)cccc2C1=O` gave NSD2 block 0.7.
Screening CCCC#Cc1ccc2c(c1)O[C@H](CN(C)C(=O)c1ccncc1)[C@@H](C)CN([C@@H](C)CO)S2(=O)=O returned NSD2 block 10.0.
C[C@@H]1CN([C@@H](C)CO)C(=O)Cc2cc(NC(=O)CCC(F)(F)F)ccc2O[C@@H]1CN(C)S(=O)(=O)c1ccc(Cl)cc1 was read as NSD2 block 0.6.
`Cc1noc(C)c1S(=O)(=O)N(C)C[C@@H]1Oc2ccc(NS(=O)(=O)c3ccc(Cl)cc3)cc2CC(=O)N([C@@H](C)CO)C[C@@H]1C` gave NSD2 block 0.3.
`C[C@@H]1CN([C@@H](C)CO)S(=O)(=O)c2ccc(-c3ccc(F)cc3)cc2O[C@H]1CN(C)CC1CC1` gave NSD2 block 3.9.
For C[C@@H]1CCCCO[C@@H](CN(C)C)[C@@H](C)CN([C@@H](C)CO)C(=O)c2cc(NS(=O)(=O)c3cn(C)cn3)ccc2O1 the results were NSD2 block -3.0.
For C[C@@H]1CN([C@H](C)CO)C(=O)Cc2cc(NC(=O)CCN3CCOCC3)ccc2O[C@H]1CN(C)Cc1ccc(C(=O)Nc2ccccc2N)cc1 the results were NSD2 block -4.0.
